Hit rate of the full screen: of about 4,100 compounds, about 1,600 (39%) were called active. About 25% were inconclusive and are not listed. Calls come from the whole dose curve; as a rule, active = well fitted inhibition curve with a large enough effect; inconclusive = small, poorly fitted or top-dose-only effect; inactive = no such curve, though single readings can be large or run the other way. This is one part of the list.
test: qHTS Validation assay for Inhibitors of Plasmodium falciparum Dd2 growth in vitro; note: nearly all actives have a fitted effect of over 70% in size; details: P. falciparum Dd2 in RBCs, SYBR Green growth, 72 h; series mostly up to 28.7 µM; activity change, negative = inhibition: at the top concentration
Summary of the method: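 P. falciparum Dd2-infected red blood cells (2.5% hematocrit, 0.3% parasitemia) grown 72 h at 37 °C under 5% O2 with compounds in a titration, 29 uM to 0.5 nM final. Growth read as SYBR Green-1 fluorescence after ~16 h lysis; artesunate 300 nM as positive control.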
% is set by controls: 0 for no effect and ±100 for the full control effect; potency is the fitted concentration of half-maximal effect.

SMILES | Potency | activity change, negative = inhibition
CCCc1cc(=O)oc2c(C)c(O)c(CN3CCCCC3)cc12 | 3.35 µM (active) | 
Cc1nc2sc(C(=O)Nc3ccc(F)cc3)c(N)c2c(-c2ccc(Br)cc2)c1C(=O)Nc1ccc(Cl)cc1 | 8.41 µM (active) | 
CCC(=O)N1CCc2cc(S(=O)(=O)NCCC(=O)Nc3ccc(OC)c(Cl)c3)ccc21 |  | 50.2% (inactive)
Cc1ccc(C)c(-c2cc3c(=O)n(CCNC(=O)c4cccc(F)c4)ccn3n2)c1 |  | -22.4% (inactive)
CCCS(=O)(=O)NCCc1ncc(C)n1C(C)C |  | -51.1% (inactive)
COc1ccc(CN[C@@H]2C=C[C@@H](c3c(C)nn(-c4ccc(OC)cc4)c3C)C2)cc1 | 4.85 µM (active) | 
COC(=O)c1c(NC(=O)/C(C#N)=C/c2ccc(OC)cc2)sc2c1CCC2 |  | 23.8% (inactive)
CC1(c2ccccc2)N(Cc2ccc(O)cc2)C(=O)OC12CCN(Cc1c[nH]c3ccccc13)CC2 (centres undefined) | 5.31 µM (active) | 
COc1cccc(-c2ccc3c(n2)CNC(=O)CO3)c1 |  | -22.2% [at 57.5 µM] (inactive)
O=C(CCc1ccccc1)N1CCc2c(nc(-c3ccc(F)cc3)[nH]c2=O)C1 |  | 3.77% (inactive)
O=C1NC(=NC2CCCC2)C2(CCN(Cc3ccccc3)C2)N1c1cc(F)cc(F)c1 (centres undefined) | 7.5 µM (active) | 
O=C(Nc1ccc(-c2csc(Nc3ccccc3)n2)cc1)c1cc([N+](=O)[O-])cc(C(F)(F)F)c1 | 2.11 µM (active) | 
Cc1ccccc1C1C(C#N)=C2N=C(N)c3c(sc4c3CCCCC4)N2C2=C1C(=O)CCC2 (centres undefined) | 2.66 µM (active) | 
Cc1nn2c(c1-c1ccccc1-c1ccccc1)N(CCC(C)C)CCC2 | 0.243 µM (active) | 
O=C(N[C@H]1CO[C@H]2[C@@H]1OC[C@@H]2n1cc(-c2ccccc2)nn1)c1ccc(C(F)(F)F)cc1 |  | 30.8% (inactive)
COCCN(CCOC)c1nc(N)c2c(N)nc3c(c2c1C#N)CC(=O)N3Cc1ccc(Cl)cc1 | 5.96 µM (active) | 
COc1cc(C)ccc1OCCSc1nc2ccc(NC(=O)c3ccc(F)cc3)cc2s1 | 10.6 µM (active) | 
CC(C)c1ccc(OCC(=O)NC2CCCC2)cc1 |  | -28.4% (inactive)
CCOc1ccccc1C(=O)N1CCN(C(=O)c2nnn3c2COC(c2ccccc2)C3)CC1 (centres undefined) | 16.8 µM (active) | 
CCn1nccc1C(=O)N1CCC(C(=O)N2CCCCCCNC(=O)CC2)CC1 |  | 4.4% (inactive)
O=C(Nc1ccccc1C(F)(F)F)c1cc(-c2ccccc2O)on1 | 2.99 µM (active) | 
NC(=O)CN1C(=O)CO[C@H]2CN(Cc3ccc4c(c3)OCO4)C[C@H]21 |  | 59.2% [at 43.1 µM] (inactive)
Cc1ccnc(NS(=O)(=O)c2ccc(NC(=O)C(C)(C)C)cc2)n1 |  | 46% (inactive)
O=C(/C=C/c1ccco1)NC(=S)Nc1ccccc1N1CCCC1 | 2.66 µM (active) | 
